The values below come from PubChem BioAssay (EPA / NIEHS).

Assay [1] can be described thus: APR_HepG2_NuclearSize_72hr: Apredica 72-hour HepG2 Assay for Nuclear Size (AID 2282925). The following applies: high-content imaging, actives raise or lower the signal. A digest of the protocol: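 Compounds (0.39–200 uM, final DMSO 0.5%) were applied to HepG2 for 72 hr. Cells were then formaldehyde-fixed, permeabilized and labelled with Hoechst 33342. Nuclear diameter was quantified from six images per well.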

Assay [2] can be described thus: ATG_CRE_CIS: Attagene CIS-FACTORIAL HepG2 Assay for human cAMP Responsive Element (CRE) binding protein 3 (AID 2282926). The following applies: HepG2 CRE cis-reporter, Attagene multiplexed mRNA; actives raise or lower the signal. A digest of the protocol: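 Capillary electrophoresis of 6-FAM-labelled, HpaI-digested PCR products quantified reporter transcripts. These came from HepG2 transiently transfected with cis-element reporters and exposed to test chemicals for 24 hours, with DMSO defining baseline activity.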

The target of assay [3] is CCAAT/enhancer-binding protein beta (Homo sapiens) (UniProt P17676). Kind of assay: ATG_C_EBP_CIS: Attagene CIS-FACTORIAL HepG2 Assay for human CCAAT/Enhancer Binding Protein (C/EBP) beta (AID 2282927). The following applies: HepG2 Attagene cis-factorial transcription factor reporter; actives raise or lower the signal. Summed up: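 Chemical-treated HepG2 cells (24 h) bearing cis-regulated reporter constructs were processed for total RNA, then reverse transcription, PCR amplification, fluorescent primer extension and fragment analysis; gain- and loss-of-signal were fitted against DMSO.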

A short description of assay [4]: ATG_CMV_CIS: Attagene CIS-FACTORIAL HepG2 Assay for human CMV (Internal Marker) (AID 2282928).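 Note: endpoint acts as a background internal control marker rather than a target.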 The following applies: HepG2 CMV promoter reporter, transcription factor profiling; actives raise or lower the signal. A digest of the protocol:
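Readout: fluorescent reporter cDNA fragments separated by capillary electrophoresis after RT-PCR and HpaI cut. Cells: HepG2 carrying transfected cis-promoter reporter constructs, dosed 24 h. Endpoint serves as background internal-marker control, fit bidirectionally versus DMSO.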

Assay [5] in a line: ATG_DR4_LXR_CIS: Attagene CIS-FACTORIAL HepG2 Assay for human Liver X Receptor (LXR), DR4 submotif (AID 2282929). The following applies: HepG2 Attagene DR4 cis-reporter, mRNA transcription; actives raise or lower the signal. Summed up:
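HepG2, transient MRTU transfection, cis-element (DR4) promoter; 24 h compound exposure; total RNA → oligo(dT) RT → PCR → 6-FAM primer extension → HpaI cut → CE. Gain/loss vs DMSO, bidirectional fit.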

Assay [6] addresses Aryl hydrocarbon receptor (Homo sapiens) (UniProt P35869). Kind of assay: ATG_Ahr_CIS: Attagene CIS-FACTORIAL HepG2 Assay for human Aryl Hydrocarbon Receptor (Ahr) (AID 2282930). The following applies: HepG2 AhR cis-factorial reporter transcription; actives raise or lower the signal. A digest of the protocol: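 Following 24 h of chemical dosing, transfected HepG2 liver cells with cis-driven reporter units were lysed for RNA; reporter mRNA was quantified via RT-PCR and capillary electrophoresis, and responses fitted bidirectionally from DMSO.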

Assay [7] can be described thus: ATG_AP_2_CIS: Attagene CIS-FACTORIAL HepG2 Assay for human Activator Protein 2 (AP-2) (AID 2282932). The following applies: HepG2 AP-2 cis-reporter, Attagene transcription factor profiling; actives raise or lower the signal. A digest of the protocol: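 Assay in transfected HepG2 with promoter-regulated reporters, 24 h incubation after dosing. Signal is reporter mRNA fluorescence (RT-PCR, capillary electrophoresis), analysed for both increases and decreases relative to DMSO controls.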

Assay [8] can be described thus: ATG_BRE_CIS: Attagene CIS-FACTORIAL HepG2 Assay for human Bone Morphogenetic Protein (BMP) Response Element (BRE) (AID 2282933). The following applies: HepG2 BMP response element reporter, Attagene transcription factor profiling; actives raise or lower the signal. Summed up:
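Endogenous transcription factor activity read in transiently transfected HepG2 cells after 24 h chemical exposure. Bidirectional curve fitting against DMSO; readout is reporter transcript level by RT-PCR with capillary electrophoresis of labelled products.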

The target of assay [9] is Retinoic acid receptor alpha (Homo sapiens) (UniProt P10276). The assay is described as follows: ATG_DR5_RAR_CIS: Attagene CIS-FACTORIAL HepG2 Assay for human Retinoic Acid Receptor Alpha (RARE), DR5 submotif (AID 2282934).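 For AC50: reporter responds to endogenous RAR alpha beta and gamma in HepG2 not RARA alone.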 The following applies: HepG2 Attagene cis-factorial RARE DR5 reporter, mRNA; actives raise or lower the signal. A digest of the protocol: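 Transfected HepG2 reporter cells are exposed to chemicals for 24 h. Then RNA is extracted and the DR5 element reporter transcript is measured by RT-PCR and capillary electrophoresis, with bidirectional curve fitting relative to DMSO.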

Assay [10] addresses Transcription factor E2F1 (Homo sapiens) (UniProt Q01094). Kind of assay: ATG_E2F_CIS: Attagene CIS-FACTORIAL HepG2 Assay for human E2F Transcription Factor 1 (AID 2282935). The following applies: HepG2 Attagene cis-reporter, E2F reporter RNA transcripts; actives raise or lower the signal. Summed up: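 In this cis-factorial format, endogenous factor activity drives transfected reporters in HepG2; transcripts collected at 24 h are quantified by fluorescence after RT-PCR and capillary separation.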

Assay [11] is described as follows: ATG_E_Box_CIS: Attagene CIS-FACTORIAL HepG2 Assay for human Enhancer Box (E-box) (AID 2282936). The following applies: HepG2 E-box cis-reporter transcription, actives raise or lower the signal. Summed up: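 Measured 24 h post-dosing in HepG2 cells transfected with multiple cis-regulated reporter units, signal being reporter mRNA induction detected by fluorescent RT-PCR with capillary electrophoresis; gain or loss fitted against DMSO.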

A short description of assay [12]: ATG_M_61_CIS: Attagene CIS-FACTORIAL HepG2 Assay for M61 Transcription Factor (Internal Marker) (AID 2282937). The following applies: HepG2 Attagene CIS-FACTORIAL M61 internal marker reporter; actives raise or lower the signal. Summed up: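 Human liver HepG2, transient MRTU transfection (cis promoter elements), 24 h compound. Total RNA → oligo(dT) RT → PCR → FAM label → HpaI → CE. Internal background marker; bidirectional fitting, DMSO = baseline.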

Assay [13] can be described thus: ATG_EGR_CIS: Attagene CIS-FACTORIAL HepG2 Assay for human Early Growth Response 1 (EGR1) (AID 2282938). The following applies: HepG2 Attagene CIS-FACTORIAL EGR reporter mRNA; actives raise or lower the signal. Summed up: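 Transient transfection of human HepG2 with multiple cis-regulated reporter units, chemical exposure 24 h, total RNA isolated. Reverse transcription, PCR, fluorescent labelling and capillary electrophoresis quantify reporter transcripts; activity fitted bidirectionally against DMSO.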

Assay [14] can be described thus: ATG_M_19_CIS: Attagene CIS-FACTORIAL HepG2 Assay for M19 Transcription Factor (Internal Marker) (AID 2282939). The following applies: HepG2 Attagene CIS-FACTORIAL M19 internal marker reporter; actives raise or lower the signal. Summed up:
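Internal marker readout, fitted in both directions against DMSO, from HepG2 cells carrying transfected cis-element reporter constructs; RT-PCR and capillary electrophoresis of reporter mRNA after 24 h exposure.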

Assay [15] can be described thus: ATG_ERE_CIS: Attagene CIS-FACTORIAL HepG2 Assay for Estrogen Response Element (ERE) (AID 2282940). The following applies: HepG2 ERE cis-reporter, Attagene RNA transcript; actives raise or lower the signal. Summed up:
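After 24 h compound treatment, RNA from transfected HepG2 cells was reverse-transcribed, reporter cDNA PCR-amplified, FAM-labelled, HpaI-cut and resolved by capillary electrophoresis. ERE-driven cis reporter transcripts reflect endogenous factors; gain or loss scored against DMSO.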

A short description of assay [16]: ATG_Ets_CIS: Attagene CIS-FACTORIAL HepG2 Assay for human Erythroblast Transformation Specific (ETS) (AID 2282941). The following applies: HepG2 ETS cis-reporter transcription, actives raise or lower the signal. A digest of the protocol:
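RT-PCR/capillary electrophoresis fluorescence read-out of reporter mRNA; HepG2 transient multi-reporter transfection; 24 h compound exposure; gain or loss of signal fitted bidirectionally relative to DMSO.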

Assay [17] concerns the target Hepatocyte nuclear factor 3-beta (Homo sapiens) (UniProt Q9Y261). The assay is described as follows: ATG_FoxA2_CIS: Attagene CIS-FACTORIAL HepG2 Assay for human Forkhead box A2 (FOXA2) (AID 2282942). The following applies: HepG2 cis-reporter transcription factor activity, 24 h; actives raise or lower the signal. A digest of the protocol:
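Transient MRTU transfection of HepG2 liver cells; 24 h treatment; total RNA → oligo(dT) RT → PCR → FAM primer extension → HpaI cut → CE. Bidirectional fit vs DMSO.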

Assay [18] is described as follows: ATG_FoxO_CIS: Attagene CIS-FACTORIAL HepG2 Assay for human Forkhead box O (FoxO) (AID 2282943). The following applies: HepG2 Attagene cis-reporter, FoxO element, mRNA; actives raise or lower the signal. Summed up:
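24 h chemical exposure, HepG2 with transient cis-MRTU transfection. RNA extraction, oligo(dT) RT, reporter-specific PCR, primer-extension labelling, HpaI digestion, CE fragment analysis; bidirectional fit, DMSO baseline.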

Assay [19] can be described thus: ATG_GATA_CIS: Attagene CIS-FACTORIAL HepG2 Assay for human GATA Binding Protein (AID 2282944). The following applies: HepG2 GATA cis-element reporter, Attagene multiplex mRNA; actives raise or lower the signal. A digest of the protocol:
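Reporter transcripts from a GATA cis-regulated unit, among multiplexed reporters in transfected HepG2 cells, were measured by RT-PCR with capillary electrophoresis after 24 h dosing. Induction or loss scored relative to DMSO.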

Calls of active or inactive are those of the source. Rule for the calls: active = hit-call score of the fitted dose curve at least 0.9, where 1 is the maximum; inactive = score below 0.9.

Sequence of Retinoic acid receptor alpha (Homo sapiens) (P10276 whole entry, looked up): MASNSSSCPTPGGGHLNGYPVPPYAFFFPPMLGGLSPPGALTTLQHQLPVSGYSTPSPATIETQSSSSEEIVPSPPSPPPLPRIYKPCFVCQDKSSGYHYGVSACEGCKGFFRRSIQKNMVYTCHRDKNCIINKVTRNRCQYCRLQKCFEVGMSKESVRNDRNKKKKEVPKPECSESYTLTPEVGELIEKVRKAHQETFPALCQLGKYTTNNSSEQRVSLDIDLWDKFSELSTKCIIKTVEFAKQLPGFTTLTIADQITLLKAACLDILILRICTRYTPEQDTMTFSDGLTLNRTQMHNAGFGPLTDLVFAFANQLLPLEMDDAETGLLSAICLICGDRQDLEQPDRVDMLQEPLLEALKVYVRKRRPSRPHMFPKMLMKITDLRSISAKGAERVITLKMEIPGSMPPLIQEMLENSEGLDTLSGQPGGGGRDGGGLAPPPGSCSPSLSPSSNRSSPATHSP
Sequence of Aryl hydrocarbon receptor (Homo sapiens) (P35869 whole entry, looked up): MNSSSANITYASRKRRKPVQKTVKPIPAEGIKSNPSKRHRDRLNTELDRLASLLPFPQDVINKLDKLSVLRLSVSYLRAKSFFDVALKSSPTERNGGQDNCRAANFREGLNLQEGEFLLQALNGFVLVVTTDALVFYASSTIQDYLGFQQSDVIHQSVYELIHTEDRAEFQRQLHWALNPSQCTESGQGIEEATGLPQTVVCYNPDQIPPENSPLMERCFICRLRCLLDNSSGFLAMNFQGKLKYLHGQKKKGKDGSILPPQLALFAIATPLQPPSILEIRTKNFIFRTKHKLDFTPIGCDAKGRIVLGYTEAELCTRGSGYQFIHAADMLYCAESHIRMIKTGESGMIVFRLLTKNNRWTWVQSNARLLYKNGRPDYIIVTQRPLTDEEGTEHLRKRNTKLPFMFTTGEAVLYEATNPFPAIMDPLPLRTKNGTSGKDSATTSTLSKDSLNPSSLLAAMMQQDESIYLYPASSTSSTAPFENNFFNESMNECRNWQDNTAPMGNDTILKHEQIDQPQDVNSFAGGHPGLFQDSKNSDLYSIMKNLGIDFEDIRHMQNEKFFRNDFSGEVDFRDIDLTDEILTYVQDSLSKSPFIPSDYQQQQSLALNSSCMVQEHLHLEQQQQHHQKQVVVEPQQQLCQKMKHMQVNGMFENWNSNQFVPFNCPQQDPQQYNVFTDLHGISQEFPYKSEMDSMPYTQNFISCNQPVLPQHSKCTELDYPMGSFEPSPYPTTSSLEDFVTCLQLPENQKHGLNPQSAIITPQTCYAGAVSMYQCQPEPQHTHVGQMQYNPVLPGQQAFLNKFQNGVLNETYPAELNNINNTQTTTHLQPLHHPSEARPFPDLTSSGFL
Sequence of Hepatocyte nuclear factor 3-beta (Homo sapiens) (Q9Y261 whole entry, looked up): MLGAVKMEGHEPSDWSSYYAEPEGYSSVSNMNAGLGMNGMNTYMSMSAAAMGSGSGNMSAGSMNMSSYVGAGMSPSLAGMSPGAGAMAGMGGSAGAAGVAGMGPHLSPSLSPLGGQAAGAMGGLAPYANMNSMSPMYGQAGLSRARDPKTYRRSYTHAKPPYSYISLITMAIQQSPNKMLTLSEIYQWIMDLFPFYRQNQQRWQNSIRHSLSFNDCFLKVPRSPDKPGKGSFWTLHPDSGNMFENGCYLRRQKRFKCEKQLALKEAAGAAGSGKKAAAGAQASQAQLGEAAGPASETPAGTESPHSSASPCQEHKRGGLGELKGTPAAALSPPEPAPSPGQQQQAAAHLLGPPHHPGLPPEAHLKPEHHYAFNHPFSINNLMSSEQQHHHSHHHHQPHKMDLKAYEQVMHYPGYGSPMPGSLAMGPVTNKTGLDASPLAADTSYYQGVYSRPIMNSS
Sequence of CCAAT/enhancer-binding protein beta (Homo sapiens) (P17676 whole entry, looked up, the tested form may be a part): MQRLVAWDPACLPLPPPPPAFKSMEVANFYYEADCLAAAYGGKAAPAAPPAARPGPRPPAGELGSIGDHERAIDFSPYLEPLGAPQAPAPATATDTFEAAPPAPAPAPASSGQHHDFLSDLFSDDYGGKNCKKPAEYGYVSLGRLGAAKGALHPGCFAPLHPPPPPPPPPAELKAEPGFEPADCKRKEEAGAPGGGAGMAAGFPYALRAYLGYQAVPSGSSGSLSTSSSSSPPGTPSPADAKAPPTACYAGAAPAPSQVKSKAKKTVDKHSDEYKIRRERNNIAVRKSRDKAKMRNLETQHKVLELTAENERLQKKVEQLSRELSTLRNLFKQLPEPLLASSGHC
Sequence of Transcription factor E2F1 (Homo sapiens) (Q01094 whole entry, looked up): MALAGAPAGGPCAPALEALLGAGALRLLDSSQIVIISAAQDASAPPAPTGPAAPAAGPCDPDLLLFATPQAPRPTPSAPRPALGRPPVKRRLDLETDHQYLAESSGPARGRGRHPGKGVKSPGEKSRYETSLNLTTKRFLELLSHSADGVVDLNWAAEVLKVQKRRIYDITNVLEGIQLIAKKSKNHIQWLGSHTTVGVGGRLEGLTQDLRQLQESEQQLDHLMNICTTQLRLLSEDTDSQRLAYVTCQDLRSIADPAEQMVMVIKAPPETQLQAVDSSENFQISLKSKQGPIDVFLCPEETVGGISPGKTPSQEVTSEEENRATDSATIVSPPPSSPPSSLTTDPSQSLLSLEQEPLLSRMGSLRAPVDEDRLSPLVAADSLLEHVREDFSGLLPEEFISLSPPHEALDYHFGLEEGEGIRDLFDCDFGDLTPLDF

On to `COC(=O)c1ccccc1C(=O)OC`, for which the outcome in assay [1], in [2], in [3], in [4], in assay [5] and in assay [6] was inactive. The molecule was called inactive in [7], in assay [8], in [9], in [10], in assay [11] and in assay [12]. Moreover, the outcome in assay [13], in [14], in assay [15], in assay [16], in assay [17] and in [18] was inactive. In [19], the molecule was classed as inactive.

In the case of `Fc1ccc(Oc2ccnc3cc(Cl)cc(Cl)c23)cc1`, the molecule was called inactive in assay [1], in assay [2], in [3], in assay [6], in assay [7] and in assay [8]. For the same molecule, the outcome in assay [10], in assay [12], in assay [13], in [14], in assay [15] and in assay [16] was inactive. Also, the result in [17], in assay [18] and in assay [19] was inactive. The AC50 was 6.43 µM (active) in assay [4], 2.72 µM (active) in [5], 2.77 µM (active) in assay [9] and 5.95 µM (active) in assay [11].

`C#CCOS(=O)OC1CCCCC1Oc1ccc(C(C)(C)C)cc1` (centres undefined): the molecule was called inactive in [1], in assay [4], in assay [5], in [6], in assay [7] and in assay [9]. The outcome in assay [10], in [11], in assay [12], in assay [14], in assay [15] and in assay [16] was inactive. Moreover, the outcome in [17] and in [19] was inactive. The AC50 in [2] is 0.994 µM (active); in assay [3], 0.658 µM (active); in [8], 1.16 µM (active); in [13], 1.46 µM (active).

In the case of `CC(Oc1ccc(Cl)cc1Cl)C(=O)O` (centres undefined), the molecule was classed as inactive in assay [1], in assay [2], in assay [3], in [4], in [5] and in assay [6]. Also, the molecule was classed as inactive in [7], in assay [8], in assay [9], in assay [10], in assay [11] and in assay [12]. Moreover, the outcome in assay [13], in assay [14], in assay [15], in assay [16], in [17] and in [19] was inactive.
